These results are taken from PubChem BioAssay (NCATS).

Assay [1] relates to W2. The assay can be described thus: qHTS profiling for inhibitors of Plasmodium falciparum proliferation (AID 504749). Note: nearly all actives have a fitted effect of over 60% in size. Particulars: P. falciparum in erythrocytes, SYBR Green DNA, 72 h; series mostly up to 28.7 µM. The gist of the method:
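P. falciparum-infected erythrocytes (0.3% parasitemia, 2.5% hematocrit final) were exposed to compounds for 72 h at 37 C in 5% CO2, then lysed with SYBR Green buffer overnight at room temperature; parasite DNA fluorescence was normalized to artemisinin and DMSO controls.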

The subject of assay [2] is CRL-7250. The assay can be described thus: Cytotoxic Profiling of Annotated Libraries Using Quantitative High-Throughput Screening (AID 1296008). For max response: % is set by controls: 0 for no effect and ±100 for the full control effect. Note: nearly all actives have a fitted effect of over 60% in size. The following applies: Five cell lines viability, CellTiter-Glo ATP luminescence, 48-72 h; max response: hits give low values. Summed up: (§1)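 Compounds were pin-transferred onto cells and incubated 48 or 72 hr at 37 degree Celsius, 95% humidity. CellTiter-Glo was added, plates sat 10 min at room temperature, then ATP-coupled luminescence was imaged as the viability read-out.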
For orientation: In ATP-based viability assays light output follows the ATP content of the culture.

Assay [3] has as its system HaCat. The assay is described as above. The following applies: Five cell lines viability, CellTiter-Glo ATP luminescence, 48-72 h; max response: hits give low values. The gist of the method: as §1
Assay [4] concerns KB-3-1. The assay is described as above. The following applies: Five cell lines viability, CellTiter-Glo ATP luminescence, 48-72 h; max response: hits give low values. The gist of the method: as §1
Assay [5] has as its system NIH3T3. The assay is described as above. Particulars: Five cell lines viability, CellTiter-Glo ATP luminescence, 48-72 h; max response: hits give low values. Summed up:
as §1

Assay [6] deals with MCC-13. The assay can be described thus: qHTS assay to identify novel small-molecules to repurpose for Merkel cell carcinoma treatment (AID 1296009). Note: nearly all actives have a fitted effect of over 60% in size. Particulars: MCC and control cell lines, CellTiter-Glo viability, 72 h; series mostly up to 46 µM. Summed up:
(§2)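 Cells exposed to NPC (8-point) and MIPE (11-point) compound dilutions for 72 hr at 37 degree celsius; viability read by CellTiter-Glo luminescence, normalized to no-cell and DMSO in-plate controls.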
(In general: Quantitative high-throughput screening tests each substance at several concentrations.)

Assay [7] has as its system MCC-26. Described as above. The following applies: MCC and control cell lines, CellTiter-Glo viability, 72 h; series mostly up to 46 µM. Summed up: as §2
Assay [8] deals with MKL-1. The assay is described as above. The following applies: MCC and control cell lines, CellTiter-Glo viability, 72 h; series mostly up to 46 µM. Summed up:
as §2

Assay [9] concerns MKL-2. The description is as above. Particulars: MCC and control cell lines, CellTiter-Glo viability, 72 h; series mostly up to 46 µM. The gist of the method:
as §2

The subject of assay [10] is UISO. Described as above. Particulars: MCC and control cell lines, CellTiter-Glo viability, 72 h; series mostly up to 46 µM. The gist of the method: as §2
For assay [11], the system named is WaGa. The assay is described as above. Particulars: MCC and control cell lines, CellTiter-Glo viability, 72 h; series mostly up to 46 µM. Summed up: as §2
In assay [12] the test system is C33A. The assay is described as follows: Primary qHTS to identify gynecologic anti-cancer compounds using libraries of approved drugs and bioactive compounds (AID 1345084). Note: nearly all actives have a fitted effect of over 55% in size. The following applies: Gynecologic cancer cell panel viability, ATPlite luminescence, 48 h; series mostly up to 57.5 µM. The gist of the method:
(§3)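 ATP-based viability (ATPlite), 1,000 cells/well, 16 h pre-incubation, 48 h compound at 37 C, 5% CO2, 15 min RT before read.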

The subject of assay [13] is CAOV3. The assay is described as above. The following applies: Gynecologic cancer cell panel viability, ATPlite luminescence, 48 h; series mostly up to 57.5 µM. Summed up:
as §3

For assay [14], the system named is CASKI. The description is as above. The following applies: Gynecologic cancer cell panel viability, ATPlite luminescence, 48 h; series mostly up to 57.5 µM. Summed up: as §3
Assay [15] concerns Es-2. The description is as above. Particulars: Gynecologic cancer cell panel viability, ATPlite luminescence, 48 h; series mostly up to 57.5 µM. The gist of the method:
as §3

The subject of assay [16] is HeLa. The assay is described as above. Particulars: Gynecologic cancer cell panel viability, ATPlite luminescence, 48 h; series mostly up to 57.5 µM. Summed up:
as §3

Assay [17] concerns HEK293. The assay is described as follows: Cytotoxic Profiling of Annotated Libraries Using Quantitative High-Throughput Screening (AID 1296008). For max response: % is set by controls: 0 for no effect and ±100 for the full control effect. Note: nearly all actives have a fitted effect of over 60% in size. Particulars: Five cell lines viability, CellTiter-Glo ATP luminescence, 48-72 h; max response: hits give low values. Summed up:
as §1

In assay [18] the test system is HACAT. The assay is described as follows: qHTS assay to identify novel small-molecules to repurpose for Merkel cell carcinoma treatment (AID 1296009). Note: nearly all actives have a fitted effect of over 60% in size. Particulars: MCC and control cell lines, CellTiter-Glo viability, 72 h; at 44.8 µM (top of the series) unless noted. The gist of the method:
as §2

For assay [19], the system named is NIH3T3. The description is as above. The following applies: MCC and control cell lines, CellTiter-Glo viability, 72 h; at 44.8 µM (top of the series). The gist of the method: as §2

Inconclusive results are not listed. Unmarked numbers belong to inactive results. Activity calls are given as the source filed them. Calls come from the whole dose curve; as a rule, active = well fitted curve in the direction sought with a large enough effect; inconclusive = small, poorly fitted or top-dose-only effect, or another doubt; inactive = no such curve, though single readings can be large; an effect the other way counts as inactive or inconclusive.
Potency is the fitted concentration of half-maximal effect.

Regarding `COc1cc(C(=O)NCc2ccc(OCCN(C)C)cc2)cc(OC)c1OC`, the Potency entry in assay [1], in [6], in assay [7], in assay [8], in assay [9] and in [10] was “inactive” in each case. Moreover, the Potency entry in [11], in assay [12], in assay [13], in assay [14], in assay [15] and in assay [16] was “inactive” in each case. The max response is -8.61% in assay [2], 4.17% in [3], -11.1% in assay [4] and -0.23% in assay [5].

As for `CCN(CC)CCNc1ccc(CO)c2sc3ccccc3c(=O)c12`, the Potency is 0.675 µM (active) in [1]; 18.8 µM (active) in assay [2]; 7.5 µM (active) in [17]; 23.7 µM (active) in assay [5]; 26.6 µM (active) in assay [6]; 10.6 µM (active) in assay [8]. Moreover, the figures for the Potency in assay [9], in [10] and in assay [13] were 3.35 µM (active), 5.96 µM (active) and 22.4 µM (active), respectively. In [16], the Potency result was “inactive”.

As for `CC(C)(C)NC[C@H](O)COc1cccc2c1CCCC2=O`, the max response in assay [2] was -0.218%; in assay [3], -26.5%; in [4], -2.09%; in [5] it was -0.923%. Further, the Potency result in [6], in assay [7], in assay [8], in assay [9], in assay [10] and in assay [11] was “inactive” throughout. Moreover, the Potency entry in assay [12], in assay [13], in assay [14], in assay [15] and in assay [16] was “inactive” each time.

Take `N/C(=N\N=C\c1ccc(Cl)cc1)N/N=C/c1ccc(Cl)cc1`: the call in [2], in assay [3] and in [18] was inactive. For the same compound, the max response in [4] was 13.1%; in [5] it was -19%. The Potency entry in assay [6], in assay [7], in [8], in assay [10], in assay [11] and in [12] was “inactive” each time. The Potency result in assay [13], in assay [14], in [15] and in assay [16] was “inactive” each time.

In the case of `COc1ccccc1N1CCN(CCCCNC(=O)c2ccc(-c3ccc(C(C)=O)cc3)cc2)CC1`, the Potency result in [1], in assay [6], in assay [7], in assay [8], in assay [9] and in assay [10] was “inactive” throughout. Moreover, the Potency entry in assay [11], in assay [12], in assay [13], in assay [14], in assay [15] and in assay [16] was “inactive” each time. For the same compound, the max response in [2] is -9.94%; in [4], -4.38%; in assay [5] it was -11%. For the same compound, the outcome in assay [3] and in assay [18] was inactive.

Regarding `O=C(Nc1ccccc1)OCC(CN1CCCCC1)OC(=O)Nc1ccccc1` (stereo unspecified), the max response was -24% in assay [2], -1.56% in assay [4] and -10.2% in assay [5]. Moreover, the compound was called inactive in assay [3] and in assay [18]. Also, the Potency result in [6], in [8], in assay [9], in assay [11], in assay [12] and in assay [14] was “inactive” in each case. Further, the Potency entry in assay [15] and in assay [16] was “inactive” in each case.

Regarding `NC1CCN(c2nc3c(cc2F)c(=O)c(C(=O)O)cn3-c2ccc(F)cc2F)C1` (stereo unspecified), in [1], the Potency is 5.36 µM (active). Besides, the result in assay [2], in assay [3], in [5], in assay [18] and in assay [19] was inactive. For the same compound, in assay [4], the max response is 1.57%. In addition, the Potency result in assay [6], in [7], in assay [8], in [9], in [10] and in assay [11] was “inactive” in each case. The Potency entry in assay [12], in [13], in assay [14], in assay [15] and in [16] was “inactive” in each case.

With `CCCCCCCCCCC[C@@H](C[C@@H]1OC(=O)[C@H]1CCCCCC)OC(=O)[C@H](CC(C)C)NC=O`, the call in assay [2], in assay [3] and in [18] was inactive. In addition, the results for the max response in assay [4] and in [5] were -9.82% and 1.98%, respectively. Moreover, the Potency entry in assay [6], in [8], in [9], in assay [10], in [11] and in assay [12] was “inactive” in each case. In addition, the Potency entry in [13], in [14], in [15] and in assay [16] was “inactive” in each case.

Regarding `NC(=O)n1c(O)c(C(=O)c2cccs2)c2cc(Cl)ccc21`, the max response was 4.52% in assay [2], 2.04% in [4] and 0.218% in [5]. Also, the result in [3] and in [18] was inactive. In addition, the Potency result in assay [6], in assay [7], in assay [8], in assay [9], in assay [12] and in [14] was “inactive” each time. The Potency entry in assay [15] is “inactive”.

Consider `NC(N)=NN=C(/C=C/c1ccc([N+](=O)[O-])o1)/C=C/c1ccc([N+](=O)[O-])o1`, for which the Potency in [1] was 2.39 µM (active); in [2] it was 5.96 µM (active); in [17], 4.73 µM (active); in assay [5] it was 6.68 µM (active); in [6], 2.66 µM (active); in assay [7] it was 2.66 µM (active). The Potency in assay [8] was 0.376 µM (active); in assay [9], 0.237 µM (active); in [10], 0.841 µM (active); in assay [11], 0.237 µM (active); in assay [12], 12.6 µM (active); in [13], 6.31 µM (active). Also, the Potency is 31.6 µM (active) in [15] and 22.4 µM (active) in assay [16].

Take `Cc1ccc(O)c([C@H](CCN(C(C)C)C(C)C)c2ccccc2)c1`: the Potency in assay [1] is 0.849 µM (active). For the same compound, the max response was -4.37% in [2], -10.6% in assay [4] and -1.6% in [5]. For the same compound, the compound was called inactive in [3] and in [18]. Moreover, the Potency result in assay [6], in assay [7], in assay [8], in assay [9], in [10] and in assay [12] was “inactive” throughout. Moreover, the Potency entry in [14], in [15] and in assay [16] was “inactive” in each case.

Consider `CCOC(=O)C(C#N)=C(c1ccccc1)c1ccccc1`, for which the Potency result in assay [1], in assay [6], in [7], in assay [8], in [9] and in assay [10] was “inactive” in each case. Besides, the Potency entry in [11], in assay [12], in assay [13], in [14], in assay [15] and in assay [16] was “inactive” each time. In addition, the max response was -5.66% in assay [2], -20.2% in assay [3], 1.81% in assay [4] and 3.96% in assay [5].

Consider `Cc1ncc(CO)c(C=O)c1O`, for which the Potency entry in assay [1], in assay [6], in assay [7], in assay [8], in assay [9] and in [10] was “inactive” in each case. Further, the Potency result in assay [11], in assay [12], in assay [13], in assay [14], in assay [15] and in [16] was “inactive” in each case. Further, the max response in [2] was -16.1%; in assay [17] it was -65.4%; in assay [5] it was -38.1%.
